# Data taken from publication PMC7819943, “Rice protein-binding microarrays: a tool to detect cis-acting elements near promoter regions in rice”.
# Whole data set: some 68,000 sequences, median “fluorescence intensity (a.u.)” near 9,100, cut for the highest 2% near 16,000. The entries come from a sample that favours the highest values as a whole.
# Target: OsWRKY34 (Oryza sativa, UniProt Q0JBA9 1-250)
# Experiment: protein-binding microarray (RPBM); PBS, 2% BSA, 51.3 ng/ul salmon testes DNA, 50 uM zinc acetate, 200 nM TF, 25 C, 1 h; high values mean tight binding
# Settings: protein: recombinant; tags: N-terminal polyhistidine and DsRed monomer fusion (pET32a); label: CyDye5-dUTP incorporated in the synthesized complementary strand; 3' TTTTT single-stranded linker to array surface; dsDNA, one strand shown
# Procedure, shortened: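 Ni–NTA purification followed expression in E. coli BL21-CodonPlus of transcription factors fused N-terminally to a polyhistidine tag and DsRed. At 200 nM in PBS with 2% BSA, salmon testes DNA and 50 µM zinc acetate, the protein was incubated for 1 h at 25 °C with a custom Agilent array that had been primer-extended with Cy5-dUTP and blocked with 2% BSA. After washing, the array was read on an Axon 4000B scanner. The binding signal is per-feature fluorescence intensity in arbitrary units.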
# OsWRKY34, sequence (Q0JBA9 entry or part of it): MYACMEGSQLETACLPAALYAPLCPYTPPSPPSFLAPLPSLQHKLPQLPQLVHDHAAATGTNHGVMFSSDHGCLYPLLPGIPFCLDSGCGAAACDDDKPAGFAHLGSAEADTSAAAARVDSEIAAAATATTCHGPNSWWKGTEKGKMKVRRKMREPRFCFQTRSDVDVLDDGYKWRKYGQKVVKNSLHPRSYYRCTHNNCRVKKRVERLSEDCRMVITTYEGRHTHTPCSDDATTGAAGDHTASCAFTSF
row,Sequence,binding signal
1,TGTTTGACACCATTGACTTTTTAGTATGTGTTTGACCATTCGGAGTCACCTAGTGCAG,13200 fluorescence intensity (a.u.)
2,ACACACACTTTACAGGTTTACAGCCCAACTTATCCGTGCACGGAGTCACCTAGTGCAG,9890 fluorescence intensity (a.u.)
3,AATTTCTGCTGCCATTTTCTATGTTCTTTAGTCTAAGTTTCGGAGTCACCTAGTGCAG,14700 fluorescence intensity (a.u.)
4,TGCAGTGCGGCGTCACCTATCTCGTGGGCGCTTTCTTAGACGGAGTCACCTAGTGCAG,9080 fluorescence intensity (a.u.)
5,AGTTGGGCAGCAGTGGGTTGTGATATACTATGTGAATTATCGGAGTCACCTAGTGCAG,9100 fluorescence intensity (a.u.)
6,TTCGTTGACCAAGTTTAATTCAAATTCAATTCAATTTTAACGGAGTCACCTAGTGCAG,9760 fluorescence intensity (a.u.)
7,TGCAGTGGCTCCGTCGCTCAGTGAACATCCAGTCCCATTTCGGAGTCACCTAGTGCAG,9900 fluorescence intensity (a.u.)
8,CCGTGCCCACCTGAGCTCGCTTCGCCGCCATTGGCAGCCTCGGAGTCACCTAGTGCAG,9100 fluorescence intensity (a.u.)
9,GGAATCTGGGAGGTGGGTGGGCCCCACGGCGGAGACTCCGCGGAGTCACCTAGTGCAG,17200 fluorescence intensity (a.u.)
10,TTAACTTTTTAGTACGTGTTTGACCATTCGTATTATTCAACGGAGTCACCTAGTGCAG,9020 fluorescence intensity (a.u.)
11,CTCCTGACTCCTCCTCGGTTCCTCTTCCTCTCGAGCCCTTCGGAGTCACCTAGTGCAG,9950 fluorescence intensity (a.u.)
12,AGATTTTGGGTGTGTTTGGTTGCTTGCATTGTTTTAGTCTCGGAGTCACCTAGTGCAG,9320 fluorescence intensity (a.u.)
13,TTGGGTTGGGTTGGGTGGTCCATTCTGTACGGTGCGCCGGCGGAGTCACCTAGTGCAG,19600 fluorescence intensity (a.u.)
14,CTGCGGCCCGGCGGGAGTGGGAGGGGCGGCGGGCCGGACCCGGAGTCACCTAGTGCAG,9720 fluorescence intensity (a.u.)
15,AAAGTGATGTGGTGGTGGAGTTGTGGGTATATGATTTTATCGGAGTCACCTAGTGCAG,8790 fluorescence intensity (a.u.)
16,CCCTCCTTCCCTTTTAGTGGGTCTGTTTTCTTGGAGCGCGCGGAGTCACCTAGTGCAG,8600 fluorescence intensity (a.u.)
17,AACCTCTCATTTAATAAGATTCATCACAGTCTTTTTTTTTCGGAGTCACCTAGTGCAG,9990 fluorescence intensity (a.u.)
18,TGTTCTTGTTTGTGTTTTCTTCTTCGTCTCCGGCGACGGCCGGAGTCACCTAGTGCAG,10000 fluorescence intensity (a.u.)
19,CTCCGTCCCTCCGTACCAGTTTAAATGCAGCCGTGGATTCCGGAGTCACCTAGTGCAG,8360 fluorescence intensity (a.u.)
20,GAATCTGCTTCTCATTCTTTTTTTCTTGCTGATCATCATGCGGAGTCACCTAGTGCAG,10200 fluorescence intensity (a.u.)
21,ATCGTTATCTATTGCCGTATGTTATTTCGTTGTTCCGTCTCGGAGTCACCTAGTGCAG,8920 fluorescence intensity (a.u.)

row,Sequence,binding signal
1,ATCACTCTTCTTGGTCGTTCTTGCCATTCTTGTACCGCGACGGAGTCACCTAGTGCAG,18200 fluorescence intensity (a.u.)
2,GTTCTTGGTTCCTGCATTTCTTTTCTTTTTTGCCTTTGTTCGGAGTCACCTAGTGCAG,11300 fluorescence intensity (a.u.)
3,CCGTTACATGACGTGGGCCCCACCCAGCCGCGCCAGCCCACGGAGTCACCTAGTGCAG,8450 fluorescence intensity (a.u.)
4,GAGAAGAGGAGAGAGAGTGAGAGTGGGCGACAATTTTATCCGGAGTCACCTAGTGCAG,64200 fluorescence intensity (a.u.)
5,GGTGGCGTGCAGGGTGGAGCGGGAGGGCGGCGGCGGGTGGCGGAGTCACCTAGTGCAG,17300 fluorescence intensity (a.u.)
6,TGTGGCGGGGAGGGAGGGAGGGAGAAGGGGCGGCGTGTTGCGGAGTCACCTAGTGCAG,16600 fluorescence intensity (a.u.)
7,CTCTTAGCAATGCTGACTGGTCCGATCAAAGTCAACGGTTCGGAGTCACCTAGTGCAG,8730 fluorescence intensity (a.u.)
8,GCCGCCGCCTCGCTCCCCATGGCGTCCGTACACTCCGGCGCGGAGTCACCTAGTGCAG,10300 fluorescence intensity (a.u.)
9,CTCCGTTTGTAAATATTTGACGCCGTTGACTTTTTAAAATCGGAGTCACCTAGTGCAG,22700 fluorescence intensity (a.u.)
10,CTCCCTCCTTTTCTAAATGTTTGACACCATTGACTTTTTTCGGAGTCACCTAGTGCAG,8470 fluorescence intensity (a.u.)
11,ACCCCATTTTTTTTGAAAATTCTCGAATTTTATTTTTTTTCGGAGTCACCTAGTGCAG,8750 fluorescence intensity (a.u.)
12,GGAGTATATAAATATATATATTAAATACAACTCTAGACTACGGAGTCACCTAGTGCAG,26700 fluorescence intensity (a.u.)
13,GTTTTTCATATTTGACGATCAAACGGTGGTTTTAAAACTTCGGAGTCACCTAGTGCAG,8140 fluorescence intensity (a.u.)
14,CTCTTCTCCTCCAAGGATGGGGAGGTGGGGATGGTGGGGACGGAGTCACCTAGTGCAG,19400 fluorescence intensity (a.u.)
15,GAGCTTTGCGCTGGGTGGGCTTGCATTTTTGGGTCTACCGCGGAGTCACCTAGTGCAG,21500 fluorescence intensity (a.u.)
16,ATATTTATGTGCCAAATATTGTCAATTGTTCCTCTTGTTACGGAGTCACCTAGTGCAG,9080 fluorescence intensity (a.u.)
17,GACCTGAAGTTCTCGTTGTGTTGGCCTGCGTTTTTATCTGCGGAGTCACCTAGTGCAG,16800 fluorescence intensity (a.u.)
18,TTCGGTTGGGTGGAGGAAGCGCGGGTGAAAAAGGTGGGGACGGAGTCACCTAGTGCAG,10600 fluorescence intensity (a.u.)
19,GGGTTTTGGAGTGGTGGTGGTGGAGGATTGGAGTTGGGGTCGGAGTCACCTAGTGCAG,11600 fluorescence intensity (a.u.)
20,GGTGACGGCGGCTGTCTTCTTCGTAGGGTGCGGGGTGGCTCGGAGTCACCTAGTGCAG,8880 fluorescence intensity (a.u.)
21,TGTTTGCACCTTATTACGGTTCTGCGCGCTCTCTCTCTCGCGGAGTCACCTAGTGCAG,8560 fluorescence intensity (a.u.)
